# Compounds with a hit are over-represented: about 4.1% of the library has one in this group of screens.
# DAX1 inh-1 = NR0B1 (DAX1) inhibition. P51843. HEK293 Gal4-DAX1 luciferase reporter, luminescence. inhibition, % at 6.75 µM. hit rate 0.99% among 340,000. AID 504766;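 active means inhibition above the mean over all tested compounds plus 3 SD, cut at about 4.2% in these data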;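 further: 0% = DAX1-transfected cells with DMSO and 100% = empty-vector control cells with DMSO; inhibition shows as a rise in luminescence from relieved DAX1 repression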
# Target sequence (P51843 207-470 limits assumed): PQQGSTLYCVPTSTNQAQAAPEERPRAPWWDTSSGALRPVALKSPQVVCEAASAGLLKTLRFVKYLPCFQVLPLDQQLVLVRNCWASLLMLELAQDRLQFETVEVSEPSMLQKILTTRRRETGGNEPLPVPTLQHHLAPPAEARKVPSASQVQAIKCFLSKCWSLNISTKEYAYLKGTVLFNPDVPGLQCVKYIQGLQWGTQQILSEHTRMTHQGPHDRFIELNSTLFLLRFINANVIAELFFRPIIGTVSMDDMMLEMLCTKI
# hgDAF-12 ag = agonists of H. glycines DAF-12 nuclear receptor. activation, % at 6.8 µM. AID 687014. HEK293 GAL4-hgDAF12 UAS-luciferase reporter, agonist luminescence; normalized to butyrate control. hit rate 1.8% among 370,000;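 active means activation above a cutoff set at the mean of all screened compounds plus 3 SD, cut at about 10% in these data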;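 further: 0% = DMSO wells and 100% = sodium butyrate wells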
# hcDAF-12 act = H. contortus DAF-12 activation, primary screen; activation, % at 6.8 µM; hit rate 1.4% among 370,000; HEK293 hcDAF-12 lit1-tk-luc reporter, luminescence; 0% DMSO, 100% Δ7-dafachronic acid;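 active means activation above the mean of all tested compounds plus 3 SD, cut at about 5.5% in these data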;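 further: 100% = response to 3 µM Δ7-dafachronic acid high control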
# DAX1 inh-2 = inhibitors of DAX1 repression of SF-1 activated StAR promoter; HEK293T StAR-luciferase reporter, SF-1/DAX-1 repression relief; inhibition, % at 6.8 µM; hit rate 1.1% among 370,000;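 active means inhibition above the mean over all tested compounds plus 3 SD, cut at about 3.6% in these data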;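 further: 0% = DAX-1 cells with DMSO and 100% = cells lacking DAX-1 with DMSO; higher inhibition means more luminescence from relief of DAX-1 repression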
# ssDAF-12 act = activates DAF-12 receptor from parasite S. stercoralis. HEK293 ssDAF-12/GRIP1 lit1-tk-luc reporter, luminescence; % of 3 µM dafachronic acid response. activation, % at 6.8 µM. hit rate 1% among 370,000;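 active means activation above the mean over all tested compounds plus 3 SD, cut at about 0.9% in these data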;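 further: 0% = DMSO-only wells and 100% = 3 µM delta7-dafachronic acid wells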
# LXRb hcDAF ctr = activates human LXR-beta, counter-screen for hcDAF-12 agonists. 3,400 tested, under 10 active. HEK293 Gal4-LXR tk-luc reporter, luminescence, 24 h; normalized: DMSO 0%, positive control 100%. shares compounds with hcDAF-12 act. activation, % at 6.8 µM;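 active means mean percent activation of the reporter above a cutoff set as the average over tested compounds plus their standard deviation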
# hcDAF12 conf = hcDAF-12 agonism, confirmation assay; activation, % at 6.8 µM; hit rate 61% among 3,400; shares compounds with hcDAF-12 act; HEK293 hcDAF-12 lit1-tk-luc reporter, luminescence; % of Δ7-dafachronic acid response;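 active means mean activation across triplicate tests above the threshold derived from the earlier primary screen, cut at about 5.5% in these data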;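 further: 0% = DMSO only wells and 100% = 3 µM Δ7-dafachronic acid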
# Numbers without * were called inactive; x = no result shown.
SMILES,DAX1 inh-1,hgDAF-12 ag,hcDAF-12 act,DAX1 inh-2,ssDAF-12 act,LXRb hcDAF ctr,hcDAF12 conf
OCC1OC(C(N=Nc2ccccc2)=NNc2ccccc2)C(O)C1O (stereo not given),x,2.9,3.4,1.0,-1.1,x,x
Oc1csc(Cc2nc(-c3ccc(-c4ccccc4)cc3)cs2)n1,-0.2,1.7,3.7,2.0,0.3,x,x
O=C(CCCCCn1c(=S)[nH]c2cc3c(cc2c1=O)OCO3)N1CCN(c2ccccc2)CC1,0.4,2.4,6.8*,-0.7,-1.2,-0.4,-1.2
CC(=O)/C=C/c1ccc2ccccc2n1,-1.4,1.8,8.2*,-1.9,-1.0,0.0,0.6
COC(=O)[C@H]1C[C@@]2(c3ccccc3)c3ccccc3N[C@H]2N1,x,0.8,5.4,-0.2,-0.4,x,x
Fc1ccccc1N=C1NN=C(c2ccccc2)CS1,1.4,11.6*,11.8*,3.5,1.0*,1.8,8.5*
CCOC(=O)c1sc(=NC(=O)c2cccs2)n(C)c1C,1.4,16.5*,7.8*,3.0,2.5*,2.3,22.9*
O=C(NCc1ccc(Cl)cc1)C1CCCN(c2ncccn2)C1 (stereo not given),x,-1.8,1.1,0.6,-1.3,x,x
CC(=O)Nc1c(C(=O)Nc2ccc3c(c2)OCO3)oc2ccccc12,3.3,8.8,7.6*,1.8,0.6,1.3,6.8*
C/C(CC(=O)Nc1ccc(Cl)c(C(F)(F)F)c1)=N\NC(=O)c1ccccc1O,-1.6,10.1,10.4*,0.0,1.4*,-0.2,0.5
Cc1ccc(-c2cc(-c3ccccc3)no2)cc1,1.7,13.6*,13.6*,3.7*,1.8*,2.2,14.5*
Cc1ccccc1NC(=O)NCCc1c[nH]c2ccccc12,-1.6,-2.9,-2.2,-0.6,-0.7,x,x
CC(=O)Nc1ccc(N/C=C(\C=O)c2nc3ccccc3o2)cc1,-0.3,1.3,6.7*,-0.2,1.0*,-0.1,6.7*
COc1ccc(C2Nc3ccccc3C(=O)N2Cc2ccccc2)cc1CN1CCOCC1 (stereo not given),-0.4,-2.2,0.2,0.0,-1.1,x,x
CC(C)=N/N=C(/c1ccc([N+](=O)[O-])cc1)C12CN3CN(CN(C3)C1)C2,-0.2,-0.8,6.9*,-0.2,-1.4,-0.3,-0.2
Cc1c(C(=O)Nc2nccs2)oc2ccc(Br)cc12,3.1,9.8,9.2*,4.1*,2.3*,2.2,13.3*
C[C@H]1CN(C(=O)OC(C)(C)C)CCN1c1ccc(N2CC[C@@H](O)C2)c(C#N)c1,x,5.5,-2.0,-0.4,-0.9,x,x
Cc1ccc([C@H]2C[C@]34CN(Cc5ccccc5)S(=O)(=O)[C@H]3C[C@H]2O4)cc1,x,2.0,-1.1,0.9,-0.5,x,x
Cc1ccc(-n2c(SCC(=O)Nc3ccc(OCc4ccccc4)cc3)nnc2-c2cnccn2)cc1,x,3.3,-2.8,-3.3,-0.8,x,x
O=C1c2cccnc2C(Nc2ccc(F)c(Cl)c2)N1Cc1cccs1 (stereo not given),-1.2,-4.1,-2.2,-0.1,-1.2,x,x
O=C(COC(=O)c1ccccc1F)NC1CCCC1,0.0,-0.5,-1.1,0.1,-0.7,x,x
Cc1ccc(Cn2c(N/N=C/c3ccncc3)nc3c2c(=O)n(C)c(=O)n3C)cc1,2.0,-2.2,-2.1,-0.6,-1.2,x,x
O=C(CSc1nnc(-c2ccc(Cl)cc2)n1-c1ccccc1)Nc1ccc2c(c1)OCCO2,x,0.0,-2.7,0.1,-1.1,x,x
O=C(NCCc1ccccn1)C1CCN(S(=O)(=O)c2ccc3ccccc3c2)CC1,-0.2,0.3,-0.3,0.3,-1.1,x,x
N=c1oc2ccccc2cc1-c1nc(-c2ccccc2)cs1,1.6,7.1,10.6*,1.9,1.1*,-0.1,3.5
SMILES,DAX1 inh-1,hgDAF-12 ag,hcDAF-12 act,DAX1 inh-2,ssDAF-12 act,LXRb hcDAF ctr,hcDAF12 conf
O=C(CNc1ccc2ccccc2c1)N/N=C/c1ccncc1,-0.1,2.5,8.0*,0.0,0.3,-0.2,1.1
CCOC(=O)N1CCC(NC(=O)c2cc3c(-c4ccc(Cl)cc4)nn(C)c3s2)CC1,0.3,0.3,7.8*,1.1,0.2,-0.4,0.5
Cc1ccsc1C(=O)Nc1nccs1,1.0,4.5,0.3,0.4,0.3,x,x
O=C(CCS(=O)(=O)c1ccccc1)NCCS(=O)(=O)c1ccccc1,0.4,1.1,-0.6,0.2,-1.1,x,x
COc1ccc(-c2nc(NCCCN(C)C)c3ccccc3n2)cc1,6.7*,9.2,10.0*,1.9,0.3,0.1,9.3*
COc1ccc(-n2nnnc2C(c2ccccc2OC(F)(F)F)N2CCN(C/C=C/c3ccccc3)CC2)cc1 (stereo not given),x,-2.8,1.1,-0.7,-1.0,x,x
C/C(=N/NC(=O)Nc1ccccc1)c1ccc(C)cc1,2.2,-2.1,-1.6,-0.2,-1.2,x,x
COc1ccc(CNC(=O)C2CC(c3ccc(OC)cc3)=NO2)cc1 (stereo not given),1.0,-1.9,0.3,-0.5,-1.8,x,x
COc1ccc(N=CC2=C(O)c3ccccc3C2=O)c(OC)c1,2.3,9.5,12.1*,2.3,1.6*,0.5,6.8*
O=C(NC(=S)Nc1ccccc1N1CCCC1)c1ccco1,x,4.9,7.6*,-0.2,0.1,0.0,4.9
C[C@H]1COc2cc(N3CCSCC3)ccc2S(=O)(=O)N1C,x,-1.4,-0.9,1.5,-1.3,x,x
NNc1nc(-c2ccccc2Cl)nc2sc3c(c12)CCCC3,1.7,8.9,8.3*,2.0,0.8,0.8,7.7*
COc1ccc(OCc2cc(C(=O)NC3CCOC(C)(C)C3)no2)c2ccccc12 (stereo not given),3.5,5.5,7.9*,4.1*,2.1*,0.5,8.0*
O=C(CCCc1ccccc1)NCCS(=O)(=O)N1CCN(c2ccccc2)CC1,0.3,-0.8,-2.1,-1.1,-0.9,x,x
COc1ccc(Cl)cc1C(=O)O/N=C(\N)c1ccccn1,3.4,6.0,7.1*,1.9,0.1,0.2,4.0
CCN(CC)CCCNc1nc2ccccc2c2[nH]c3ccc(OC)cc3c12,3.8,6.8,14.2*,0.5,3.6*,2.0,16.3*
O=C(O)Cc1sc(Nc2ccccc2)nc1-c1cccs1,7.8*,10.2,6.9*,1.2,-0.1,0.3,4.1
C/C(CC(=O)Nc1ccccn1)=N\NC(=O)c1ccccc1O,1.1,-0.9,10.6*,0.3,1.0*,0.1,9.1*
CCOC(=O)c1sc(=NC(=O)c2ccc(Cl)s2)n(C)c1C,2.5,8.4,6.7*,2.0,0.5,1.5,15.2*
CCCC1CCC2(CC1)CCC2OC(=S)Nc1ccc(I)cc1 (stereo not given),x,-4.0,-0.6,x,-1.5,x,x
NS(=O)(=O)c1ccc(-n2nncc2-c2ccco2)cc1,0.6,0.4,-0.3,-0.1,-0.5,x,x
Brc1ccc(C2Nc3cccc4cccc(c34)N2)s1,-0.1,5.4,6.6*,0.2,0.5,-0.2,3.7

# Source: PubChem BioAssay (The Scripps Research Institute Molecular Screening Center)
